Bioassay records (PubChem BioAssay)
FLuc inh: firefly luciferase inhibition | P08659 | purified firefly luciferase, luminescence, 8 min | AID 411 | hit rate 2.2% among 72,000 | Potency, µM (titrated, usually from 57.1 µM), actives largely listed as inhibitors; further: nearly all actives have a fitted effect of over 40% in size
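Compounds were tested as concentration series (qHTS) against purified P. pyralis luciferase with luciferin and 10 uM ATP in 50 mM imidazole pH 7.2, 50 mM KCl, 7 mM MgCl2, 0.01% Tween 20, 0.05% BSA. Luminescence was read after 8 min at ambient temperature.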
UbGFP stabilizer: proteasome inhibitors stabilizing ubiquitin-GFP reporter. Ubiquitin-GFP reporter cells, proteasome inhibition, GFP fluorescence; response scale: untreated = 0%, 10 µM MG-132 = 100%. Potency, µM (titrated, usually from 45.9 µM), most hits filed as activators. 67,000 tested, under 10 active. AID 526; active means well fitted activation curve with a large enough effect, not every such curve was filed as active; inconclusive means small, poorly fitted or top-dose-only effect, or another doubt; inactive means no such curve, though single readings can be large or run the other way
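Proteasome blockade was scored as a rise in GFP-expressing U2OS cells carrying a ubiquitin(G76V)-GFP construct, imaged after 4 hr compound treatment at 37 °C across a 46 uM–2.9 nM series.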
Epigenetic mod: epigenetic GFP locus derepression in mouse cells; mouse C127i GFP locus derepression, cytometry, 30 h; Potency, µM (highest dose often 46.1 µM); hit rate 0.09% among 68,000
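Locus derepression in mouse mammary C127i cells whose integrated CMV-GFP reporter is normally silent; GFP expression after 30 h compound treatment was quantified by counting fluorescent cells.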
HBB splicing: modulators of hemoglobin beta chain splicing; HBB splicing reporter cell assay, activation; EGFP reporter with mutant IVS2-654 intron; response scale: normalised to 500 nM splice-correcting PNA; Potency, µM (series often up to 46.1 µM), usual class: activators; hit rate 0.06% among 65,000
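Compounds were applied for 2 days to HeLa EGFP-654 cells, 500/well in Optimem with 2% FCS. The reporter's EGFP is disrupted by mis-splicing of beta-globin intron IVS2-654. Readout: summed well GFP fluorescence from 488 nm laser scanning; reference was 500 nM antisense […] 654 PNA.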
Bst PK mod: alters activity of Bacillus stearothermophilus pyruvate kinase; purified pyruvate kinase, luminescence ATP production; ribose 5-phosphate activator present at AC10; Potency, µM; hit rate 1.2% among 51,000; AID 361; in the data active means potency below about 11 µM; inconclusive means mostly about 12 µM to 25 µM;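 the screen sought inhibitors and activators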
GBA mod: modulators of human glucocerebrosidase; P04062; purified enzyme, resorufin glucoside fluorescence (screen aimed at inhibitors), 20 min; Potency, µM; hit rate 1.1% among 48,000; in the data active means potency below about 15 µM; inconclusive means mostly about 16 µM to 33 µM;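 further: the screen sought inhibitors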
Target sequence (P04062 whole entry, looked up): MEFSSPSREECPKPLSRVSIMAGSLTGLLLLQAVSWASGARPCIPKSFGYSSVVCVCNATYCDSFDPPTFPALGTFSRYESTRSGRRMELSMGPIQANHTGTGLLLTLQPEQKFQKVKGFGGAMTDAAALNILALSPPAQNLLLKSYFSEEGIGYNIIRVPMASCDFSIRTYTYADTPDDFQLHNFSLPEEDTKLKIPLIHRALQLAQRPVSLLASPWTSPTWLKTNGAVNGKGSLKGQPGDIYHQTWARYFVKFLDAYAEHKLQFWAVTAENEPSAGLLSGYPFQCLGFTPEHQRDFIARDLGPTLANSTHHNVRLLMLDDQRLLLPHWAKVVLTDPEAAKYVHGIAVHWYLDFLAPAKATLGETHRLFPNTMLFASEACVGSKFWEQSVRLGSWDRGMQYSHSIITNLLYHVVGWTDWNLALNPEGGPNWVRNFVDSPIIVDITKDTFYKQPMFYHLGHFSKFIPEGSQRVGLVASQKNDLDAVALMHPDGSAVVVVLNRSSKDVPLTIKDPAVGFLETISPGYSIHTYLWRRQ
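Normal human glucocerebrosidase (0.2 nM final) was assayed with resorufin β-D-glucopyranoside (30 uM final) in 50mM citric acid/KH2PO4, 10mM sodium taurocholate, 0.01% tween-20, pH 5.9. Compounds were titrated; fluorescence (Ex 548, Em 600) read after 20 min at RT.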
A number is an active result; [ ] = dose if it differs, or a comment. A selection: hits, their analogues and other compounds. The true share with any hit is near 3.3%. Unless noted, the call rests on the fitted dose curve; in most records, active means well fitted curve in the direction sought with a large enough effect; inconclusive means small, poorly fitted or top-dose-only effect, or another doubt; inactive means no such curve, though single readings can be large; an effect the other way counts as inactive or inconclusive.

COc1ccc2oc(-c3ccc(O)cc3)cc(=O)c2c1 was read as FLuc inh inconclusive, UbGFP stabilizer inactive and Epigenetic mod inactive[9.22 µM].
Screening O=C(CC(Nc1ccc(F)cc1)C(=O)O)c1ccccc1 (stereo not given) returned FLuc inh 7.94µM, UbGFP stabilizer inactive, Epigenetic mod inactive, HBB splicing inactive, Bst PK mod inconclusive and GBA mod inactive.
`CC(=C1C2C=CC1C1C(=O)NC(=O)C21)c1ccccc1` (stereo not given) gave FLuc inh inactive, UbGFP stabilizer inactive, Epigenetic mod inconclusive, HBB splicing 15.8µM, Bst PK mod inactive and GBA mod inactive.
`COc1ccc(OC)c(CCNC(=O)Cn2sc3nc(C)cc(C)c3c2=O)c1` gave FLuc inh 10µM, UbGFP stabilizer inactive, Epigenetic mod inactive and HBB splicing inactive.
`COc1ccc(C(=O)CSc2nn3c(=O)c(C(C)(C)C)nnc3s2)cc1` gave FLuc inh inactive, UbGFP stabilizer inactive, Epigenetic mod inactive, HBB splicing inactive, Bst PK mod inactive and GBA mod inactive.
For COCCn1c(C)cc(C(=O)CSc2nc3ccccc3o2)c1C the results were FLuc inh 7.94µM, UbGFP stabilizer inactive, Epigenetic mod inactive, HBB splicing inactive and GBA mod inactive.
`CC(=O)c1ccc(OC2C(O)COC2/C=C/c2ccc(Cl)cc2)cc1` (stereo not given) gave HBB splicing inactive[9.22 µM].
Screening Cc1ccccc1-c1ccc(C=Nc2c(C)n(C)n(-c3ccccc3)c2=O)o1 returned FLuc inh 16µM, UbGFP stabilizer inactive, Epigenetic mod inactive, HBB splicing inactive, Bst PK mod inactive and GBA mod inactive.
For COc1ncc2nc(-c3cc(F)cc(F)c3)c(=O)n(CCC#N)c2n1 the results were FLuc inh inactive[11.4 µM], UbGFP stabilizer inactive, Epigenetic mod inactive[9.22 µM] and HBB splicing inactive.
Screening Nc1ccc([N+](=O)[O-])c(N)c1 returned HBB splicing inactive.
For Cc1ccc(-n2c(C)cc(C(=O)CSc3nncs3)c2C)cc1 the results were FLuc inh 25µM, UbGFP stabilizer inactive, Epigenetic mod inactive, HBB splicing inactive, Bst PK mod inactive and GBA mod inactive.
COc1ccc(/C=C/C2=CC3(C)CC2(C)C(c2ccc(OC)cc2)CC3=O)cc1 (stereo not given) was read as HBB splicing inactive[9.22 µM].
Screening Cc1ccc(NC(=O)c2c(O)c3ccccc3n(C)c2=O)nc1 returned FLuc inh inactive, UbGFP stabilizer inactive, Epigenetic mod inactive, Bst PK mod inactive and GBA mod inactive.
Screening CCS(=O)(=O)NCCc1cc2c(OC)ccc(OC)c2[nH]c1=O returned FLuc inh inactive, UbGFP stabilizer inactive, Epigenetic mod inactive, HBB splicing inactive, Bst PK mod 11 and GBA mod inactive.
CC(C)C[C@@H](CC(=O)N[C@@H](CCCN)CC(=O)N[C@@H]1CCNC[C@H]1C(=O)N[C@H](CC(=O)N[C@@H](CCC(=O)O)CC(=O)O)Cc1ccccc1)NC(=O)[C@@H]1CNCC[C@H]1N was read as HBB splicing inactive.
Cc1ccccc1/C=C\C1=NCCN1 was read as FLuc inh inactive, UbGFP stabilizer inactive, Epigenetic mod inactive and HBB splicing inactive.
`Cn1c(SCc2nc3ccccc3s2)nnc1-c1cccs1` gave FLuc inh inactive, UbGFP stabilizer inactive, Epigenetic mod inactive, HBB splicing inactive, Bst PK mod inactive and GBA mod inactive.
Screening COc1ccc(CNc2nc(-c3ccc4c(c3)OCO4)nc3ccccc23)c(OC)c1 returned FLuc inh inactive[2.29 µM], UbGFP stabilizer inactive, Epigenetic mod inactive[9.22 µM] and HBB splicing inactive.
For COc1ccc(CN(C)CCc2ccccn2)cc1OC the results were FLuc inh inactive, UbGFP stabilizer inactive, Epigenetic mod inactive, HBB splicing inactive, Bst PK mod inactive and GBA mod inactive.
c1ccc(Nc2ncnc3c2oc2ccccc23)cc1 was read as FLuc inh inactive, UbGFP stabilizer inactive, Epigenetic mod inactive, HBB splicing inactive, Bst PK mod 5.4 and GBA mod inactive.
For O=C(c1cc(-c2ccc3c(c2)OCO3)on1)N1CCOCC1 the results were FLuc inh 7.94µM, UbGFP stabilizer inactive, Epigenetic mod inactive, HBB splicing inactive, Bst PK mod inconclusive and GBA mod inactive.
